# Out of some 310,000 compounds screened, about 3,900 (1.3%) were called active.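 The calls were made as follows: active = compounds whose thallium flux B-score, printed positive for inhibition, exceeds three library SD while starting fluorescence stays within three; inactive = the rest.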 This excerpt belongs to a sample that is enriched for actives.
# Target: Potassium voltage-gated channel subfamily KQT member 1 (Homo sapiens) (UniProt P51787)
# Experiment: inhibitors of human KCNQ1 channel, primary screen, cell-based, thallium flux, high-throughput (AID 2642);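 also: channel opened by potassium depolarization with thallium stimulus after 20 min compound exposure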
# Settings: CHO-K1 KCNQ1, FluxOR thallium flux fluorescence, at 10 µM; stronger effect = higher value
# Potassium voltage-gated channel subfamily KQT member 1 (Homo sapiens), sequence (P51787 whole entry, looked up): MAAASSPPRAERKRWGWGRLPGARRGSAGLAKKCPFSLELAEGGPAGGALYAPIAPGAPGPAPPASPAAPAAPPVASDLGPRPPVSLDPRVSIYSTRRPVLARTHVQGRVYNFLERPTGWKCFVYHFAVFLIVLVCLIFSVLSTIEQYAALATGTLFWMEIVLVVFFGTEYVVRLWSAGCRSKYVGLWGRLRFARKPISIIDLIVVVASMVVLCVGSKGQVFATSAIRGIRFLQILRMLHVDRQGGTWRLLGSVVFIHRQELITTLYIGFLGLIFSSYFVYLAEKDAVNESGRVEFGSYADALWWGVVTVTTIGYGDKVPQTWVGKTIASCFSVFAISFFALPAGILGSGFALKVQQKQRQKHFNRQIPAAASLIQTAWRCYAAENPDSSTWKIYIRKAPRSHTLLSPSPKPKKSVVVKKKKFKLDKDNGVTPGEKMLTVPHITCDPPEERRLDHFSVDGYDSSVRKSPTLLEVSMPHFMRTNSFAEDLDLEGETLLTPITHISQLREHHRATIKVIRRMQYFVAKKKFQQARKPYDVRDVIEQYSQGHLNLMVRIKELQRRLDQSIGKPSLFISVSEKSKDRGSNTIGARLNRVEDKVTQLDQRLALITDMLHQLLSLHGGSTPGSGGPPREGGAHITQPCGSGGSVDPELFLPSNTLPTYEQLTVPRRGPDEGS
row,Compound,B-score
1,COc1ccccc1N1CCN(C(CNC(=O)Oc2ccccc2)c2cccnc2)CC1 (stereo not given),inactive
2,CC1=CC(=Cc2sc3ccccc3[n+]2C)C=C(C)O1,inactive
3,C/C=C/CC1(CC)C(=O)NC(=S)NC1=O,inactive
4,O=C(Nc1cccc2ccccc12)N1CCC2(CC1)OCCO2,inactive
5,COC(=O)C1=C(c2ccccc2)C[C@@H]2CC[C@H]1N2C(=O)N1CCCCC1,inactive
6,C=Cn1ccnc1P(=S)(c1cc(N(CC)CC)ns1)c1nccn1C=C,inactive
7,CN(C)S(=O)(=O)c1cc(C(=O)N2CCC(C(=O)O)(c3ccccc3)CC2)ccc1Cl,inactive
8,O=C1CC(=O)N(Cc2ccccc2)C(=O)N1CCCCCCN1C(=O)CC(=O)N(Cc2ccccc2)C1=O,inactive
9,CCOc1cccc(=NC2CCCCC2)c2c(C)[nH]c(C)c12,7 (active)
10,Clc1ccc2nc3c(c(-c4ccccc4)c2c1)CNCC3,inactive
11,C/C(=N/O)c1ccc2ccc3ccccc3c2c1,inactive
12,CCCCCCCCCCCCn1ccc(=N)cc1,13 (active)
13,Cc1ccc(-c2nc3ccccc3c(=O)n2-c2ccc(Br)cn2)cc1,inactive
14,CC(C)(C)c1ccc(CN2C(=O)CN=C(c3ccccc3)c3ccccc32)cc1,6 (active)
15,CN(C)c1nc(N(C)C)nc(N(C#N)CCCl)n1,inactive
16,O=C(N/N=C/c1c(O)n(C2CC2)c(=S)[nH]c1=O)c1ccccc1Cl,inactive
17,CCN1C(=O)C(=Cc2c(C)n(CC(=O)NCC3CCCO3)c3ccccc23)C(=O)N(CC)C1=S (stereo not given),inactive
18,CCOc1ccc(-c2cc(C)[n+](CCN(CC)CC)c(-c3ccc(OCC)cc3)c2)cc1,7 (active)
19,O=c1[nH]c(=O)n(-c2ccc(F)cc2)c(O)c1C=NCCN1CCCCC1,inactive
20,CSC1=NP(=S)(SC)N(C)c2nc3n(c21)CCC3 (stereo not given),inactive
